Source: PubChem BioAssay (NCI)
Compounds without any hit were thinned out: in the full panel of roughly 83,000, 20% have a hit.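 Growth was measured after 48 h exposure to one concentration of compound in 96-well plates. Values under 10 count as active.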 The source made the active and inactive calls.

How the values were obtained:
Experiment in all cases: NCI-60 one-dose screen, 48 h (100 = growth as untreated, 0 = no growth, -100 = all killed)
Conditions in all cases: 10 µM unless noted
[1] = system: SK-MEL-2 melanoma
[2] = system: EKVX NSCLC
[3] = system: SN12C renal
[4] = system: UO-31 renal
[5] = system: TK-10 renal
[6] = system: ACHN renal
[7] = system: CAKI-1 renal
[8] = system: A498 renal
[9] = system: CCRF-CEM leukemia
[10] = system: MOLT-4 leukemia
[11] = system: SR leukemia
[12] = system: RPMI-8226 leukemia
[13] = system: OVCAR-8 ovarian
[14] = system: OVCAR-5 ovarian
[15] = system: OVCAR-4 ovarian
[16] = system: SK-OV-3 ovarian
[17] = system: IGROV1 ovarian
[18] = system: HS 578T breast
[19] = system: NCI/ADR-RES ovarian
[20] = system: OVCAR-3 ovarian

Measured: growth

Fc1ccc(-c2cn3c(-c4c[nH]c5ccc(Br)cc45)csc3n2)cc1
inactive: [1] 90.5% | [2] 64.9% | [3] 52.4% | [4] 47.8% | [5] 80.3% | [6] 49% | [7] 38.3% | [8] 91.3% | [9] 70.3% | [10] 63.9% | [11] 88.7% | [12] 77.8% | [13] 74.8% | [14] 73.8% | [15] 34.3% | [16] 84.4% | [17] 63.7% | [18] 14% | [19] 48.7%

CC(=O)N1N=C(c2cc3ccccc3oc2=O)CC1c1cn(-c2ccccc2)nc1-c1ccc(C)cc1 (stereo not given)
inactive: [1] 108% | [2] 98.3% | [3] 98.8% | [4] 83.2% | [5] 105% | [6] 97.8% | [7] 92% | [8] 101% | [9] 102% | [10] 108% | [11] 101% | [12] 102% | [13] 97.3% | [14] 94.1% | [15] 94.4% | [16] 95.2% | [17] 108% | [18] 93.7% | [19] 96.1%

CC1CCN(CC(=O)Nn2c(COc3ccccc3)nc3ccccc3c2=O)CC1
inactive: [1] 87.2% | [2] 86.1% | [3] 96.3% | [4] 70.7% | [5] 125% | [6] 102% | [7] 71.2% | [8] 81.8% | [9] 89.4% | [10] 88.1% | [11] 30.5% | [12] 76.8% | [13] 98.5% | [14] 101% | [15] 94.9% | [17] 73.1% | [20] 94.8% | [18] 86.1% | [19] 71.6%

CNC(=O)c1cc(N2CCc3cc(NC(=O)Nc4ccc(N5CCN(C)CC5)c(C(F)(F)F)c4)ccc32)ccn1
active: [9] 5.44% | [11] -12.6% | [12] -16.4%
inactive: [1] 99.4% | [2] 82.3% | [3] 100% | [4] 88.7% | [5] 134% | [6] 85.6% | [7] 79.9% | [8] 76.9% | [10] 17.3% | [13] 95.9% | [14] 95.3% | [15] 83.4% | [16] 107% | [17] 96.2% | [18] 61.4% | [19] 97.4%

Cc1ccc(-c2nc(SCC(=O)c3ccccc3)nc(Nc3ccc(S(N)(=O)=O)cc3)c2C#N)cc1
inactive: [1] 95.7% | [2] 99.8% | [3] 63% | [4] 74.9% | [5] 67.5% | [6] 89.7% | [7] 51.5% | [8] 104% | [9] 82% | [10] 86.5% | [11] 56.9% | [12] 65.4% | [13] 34.6% | [14] 97.3% | [15] 24.3% | [16] 107% | [17] 86.3% | [19] 81.7%
active: [18] -0.186%

CN1CCN(Cc2ccc(NC(=O)c3cncc(C#Cc4cnc5ccc(OCC6COC6)nn45)c3)cc2C(F)(F)F)CC1
active: [1] -78.4% | [2] -71.6% | [3] -30.6% | [4] -92.3% | [5] -82.2% | [6] -96.5% | [7] -92.8% | [8] -93.7% | [9] -8.07% | [10] 1.49% | [11] -22.7% | [12] -24.4% | [13] -54.5% | [14] -75.1% | [15] -69.9% | [16] -22.6% | [17] -39% | [18] -37.3% | [19] -34.4%

O=C(/C=C/c1ccccc1Cl)Nc1ncc(Cc2cc(Cl)ccc2Cl)s1
active: [8] -16.6% | [18] 5.7%
inactive: [1] 30.4% | [2] 37.6% | [3] 34.1% | [4] 48.2% | [5] 61.2% | [6] 31.3% | [7] 36.6% | [9] 14% | [10] 24% | [11] 14.3% | [12] 19.7% | [13] 36.9% | [14] 56% | [15] 53.8% | [16] 43.7% | [17] 19.4% | [19] 17.9%

N#Cc1nc(-c2ccccc2)oc1N1CCC(C2(C(F)(F)F)N=N2)CC1
inactive: [1] 97.8% | [2] 92.1% | [3] 119% | [4] 82% | [5] 116% | [6] 102% | [7] 84.8% | [8] 85.4% | [9] 102% | [10] 101% | [11] 85.1% | [12] 97.2% | [13] 97.6% | [14] 109% | [15] 96.4% | [16] 96.2% | [17] 108% | [18] 96.7% | [19] 102%

CC(C)C(/C=C/c1[nH]ncc1-c1cc(Cl)ccc1O)N1CCOCC1 (stereo not given)
inactive: [1] 91.3% | [2] 95.9% | [3] 97.7% | [4] 70% | [5] 119% | [6] 92.8% | [7] 69.7% | [8] 81.7% | [9] 97.7% | [10] 86% | [11] 87.9% | [12] 94.5% | [13] 91.9% | [14] 99.4% | [16] 92.8% | [17] 88.6% | [18] 83.8% | [19] 88.1%
